Measurements from the supplement of paper PMC7801607.

Key:
[1] = tested on: CHO; assay: % viability of CHO cells (MTT); higher = less toxic; details: 48 h
Summary of the method: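 After overnight attachment of CHO cells seeded at 10^6 cells/well in 200 µL, the medium was exchanged for fresh medium holding compound at 2 or 20 µM. Exposure lasted 48 h. Survival was read with the colorimetric tetrazolium (MTT) assay and expressed as percent of untreated cells.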

[2] = tested on: HepG2-A16-CD81; assay: % inhibition of HepG2 viability (CellTiter-Glo); higher = more toxic; details: 5 µM
[3] = tested on: Plasmodium falciparum NF54 stage IV/V gametocytes; assay: % inhibition of gametocyte viability (PrestoBlue); higher = more inhibition; details: 48 h
Summary of the method: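 Compound at 1 or 5 µM was incubated with Stage IV/V NF54 gametocytes (2% gametocytaemia, 5% haematocrit) for 48 h at 37 °C, stationary and hypoxic. A 2 h PrestoBlue step followed, with fluorescence read at 612 nm on transferred supernatant. Inhibition of gametocyte viability, in percent, was normalised to vehicle and kill controls from a single run.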

[4] = tested on: Plasmodium falciparum NF54 asexual blood stage; assay: % inhibition of asexual blood stage proliferation (pLDH); higher = more inhibition; details: 72 h
Summary of the method: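 Compound was tested at 2 or 20 µM against Plasmodium falciparum NF54 ring stages (1% haematocrit, 2% parasitaemia) for 72 h at 37 °C in 4% CO2, 3% O2 and 93% N2. Survival was read at 620 nm with the parasite lactate dehydrogenase assay, and inhibition of asexual proliferation was given as a percentage of controls.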

[5] = tested on: Plasmodium falciparum NF54 stage IV/V gametocytes; assay: % inhibition of gametocyte viability (ATP bioluminescence); higher = more inhibition; details: 24 h
Summary of the method: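 Compound at 1 or 5 µM was tested on stage IV/V NF54 gametocytes, enriched on density gradients and plated at 30,000 per well in 96-well plates. After 24 h at 37 °C, ATP was quantified by Promega BacTiter Glo bioluminescence. Values are percent inhibition of gametocyte viability from one run, normalised to controls.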

[6] = tested on: Plasmodium falciparum NF54 stage IV/V gametocytes; assay: % inhibition of gametocyte viability (luciferase reporter); higher = more inhibition; details: 48 h
Summary of the method: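 Percent inhibition came from luminescence and was normalised to controls in a single run. Gametocytes (stage IV/V, NF54-Pfs16-GFP-Luc line, 2% gametocytaemia, 2% haematocrit) were treated with compound at 1 or 5 µM and incubated for 48 h at 37 °C without agitation under hypoxia. Readings used 30 µL lysate with 30 µL Promega luciferin substrate on a GloMax-Multi+ reader, integrating for 10 s.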

[7] = tested on: Plasmodium berghei ANKA liver stage in HepG2-A16-CD81; assay: % inhibition of liver stage parasite viability (luciferase); higher = more inhibition; details: 5 µM; 48 h
Method: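 Single-concentration screen of the MMV Pandemic Response Box. P. falciparum NF54 asexual blood stages: pLDH assay, 72 h at 37 °C, 2 and 20 µM, n=2. Stage IV/V gametocytes (NF54): luciferase reporter (NF54-Pfs16-GFP-Luc, 48 h), ATP bioluminescence (24 h) and PrestoBlue (48 h) at 1 and 5 µM, n=1. P. berghei liver stage (luciferase in HepG2-A16-CD81, 48 h post infection) at 5 µM, n=4. All normalised to DMSO and kill controls as % inhibition.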
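For % inhibition of HepG2 viability (CellTiter-Glo) in this document: HepG2-A16-CD81 hepatoma cells plated as in the liver-stage assay but without sporozoites, with DMSO wells as negative and 25 µM puromycin as positive control.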

Row | SMILES | % viability of CHO cells ([1]; 2 µM) | % viability of CHO cells ([1]; 20 µM) | % inhibition of HepG2 viability [2] | % inhibition of gametocyte viability ([3]; 1 µM) | % inhibition of gametocyte viability ([3]; 5 µM) | % inhibition of asexual blood stage proliferation ([4]; 2 µM) | % inhibition of asexual blood stage proliferation ([4]; 20 µM) | % inhibition of gametocyte viability ([5]; 1 µM) | % inhibition of gametocyte viability ([5]; 5 µM) | % inhibition of gametocyte viability ([6]; 1 µM) | % inhibition of gametocyte viability ([6]; 5 µM) | % inhibition of liver stage parasite viability [7]
1 | COc1ccccc1NC(=O)c1ccccc1Sc1ccc([N+](=O)[O-])cc1 | 85.2% | 108% | -1.52% | 17.1% | 14.1% | -1.69% | 81% | 7.24% | 1.71% | 3.21% | 8.85% | 27%
2 | CC(C)(C)c1cc(C(=O)/C(C#N)=N/Nc2cccc(Cl)c2)no1 | 113% | 97.4% | 44.1% | < 0% | < 0% | -1.08% | 24.2% | < 0% | < 0% | < 0% | < 0% | 51.5%
3 | CC[C@H](CO)Nc1nc(NCc2ccccc2)c2ncn(C(C)C)c2n1 | 157% | 60.7% | 10.6% | < 0% | < 0% | -11.2% | 88% | 1.02% | < 0% | 6.71% | < 0% | 26.6%
4 | c1ccc(-c2nnc3c4ccccc4c(N4CCNCC4)nn23)cc1 | 101% | 91.4% | 10.4% | 27.8% | 50.3% | 3.14% | 69.2% | < 0% | 0.889% | < 0% | 11.9% | 7.03%
5 | Clc1cccc(-c2nnc(-c3ccccc3)o2)c1 | 98.4% | 113% | -5.12% | < 0% | < 0% | 9.27% | 15.9% | < 0% | < 0% | < 0% | 30.2% | -89.2%
6 | O=S(=O)(Nc1ccccc1)c1ccc(NC(=S)Nc2ccccc2)cc1 | 84.1% | 81.9% | -1.98% | 7.06% | 6.95% | 43.6% | 45.2% | < 0% | < 0% | < 0% | < 0% | 25.7%
7 | O=C(Nc1ncc(Cc2cccc3ccccc23)s1)C1CCCCC1 | 83.3% | 53.3% | 7.25% | 16.9% | < 0% | 22.6% | 42.9% | < 0% | < 0% | < 0% | 0.604% | -13.3%
8 | CN(O)C(=O)c1cc2c(CN3CCC[C@H]3C(N)=O)cn(Cc3ccc(F)cc3)c2cn1 | 96% | 119% | -5.55% | 31.6% | 30.7% | 16.8% | 52.7% | < 0% | < 0% | < 0% | < 0% | 24.6%
9 | CCc1cc(Nc2cc(=O)n(CCN3CCN(C(=O)c4ccccc4)CC3)c(=O)[nH]2)ccc1C | 93.2% | 103% | -1.38% | < 0% | 23.7% | -6.84% | 61.3% | < 0% | < 0% | < 0% | 9.16% | 10.7%
10 | COC(=O)Nc1nc2cc(S(=O)c3ccccc3)ccc2[nH]1 (stereo not drawn) | 118% | 78% | 12.1% | 10.1% | 11.8% | 8.21% | 7.99% | 1.75% | < 0% | < 0% | < 0% | 9.84%
11 | CCN(CC)CCn1c(=N)n(CC(O)COc2ccc(Cl)cc2Cl)c2ccccc21 (stereo not drawn) | 98.9% | 0.284% | 2.98% | < 0% | < 0% | 95.4% | 101% | 82.2% | 90.7% | < 0% | 91.6% | 42.1%
12 | O=C(CC1Sc2ncnn2C1=O)Nc1ccc(Br)cc1 (stereo not drawn) | 100% | 102% | -3.25% | 20.1% | 9.94% | 24.1% | 42.2% | 8.79% | 43.5% | < 0% | 1.92% | 20.8%
13 | Nc1nc(NC2Cc3ccc(F)cc3C2)nc(N2CCCCC2)n1 (stereo not drawn) | 96% | 79.3% | 2.58% | 28.3% | 55.5% | 26.7% | 91% | 5.3% | < 0% | < 0% | 7.28% | 23.6%
14 | C[C@H]1CC[C@@]2(O)C(C)(C)[C@@H]3CC[C@@]2(C)[C@H]1C3 | 119% | 112% | -2.52% | < 0% | < 0% | 7.01% | 18.1% | < 0% | < 0% | < 0% | < 0% | 29.2%
15 | O=C(O)C(Cc1c[nH]c2ccccc12)N1C(=O)c2ccccc2C1=O (stereo not drawn) | 89.9% | 92% | -0.93% | < 0% | < 0% | 33.4% | 72.4% | 8.39% | < 0% | 13% | 22.9% | 21.1%
16 | COc1cc(NCc2ccc3nc(N)nc(N)c3c2C)cc(OC)c1OC | 109% | 47.7% | 17.2% | < 0% | < 0% | 40.8% | 88.6% | < 0% | < 0% | < 0% | < 0% | 69.1%
17 | CCNC(=O)Nc1cc2c(-c3ccnc(C)c3)ccc(CNC(=O)OC)c2cn1 | 92.8% | 58.1% | 5.56% | < 0% | 27.4% | 0.638% | 33.7% | < 0% | < 0% | < 0% | 5.9% | 25.9%
18 | O=C(NC1CCCc2c1[nH]c1ccc(Cl)cc21)c1ccccn1 (stereo not drawn) | 96.3% | 102% | 20.7% | < 0% | 6.95% | 20.6% | 37.5% | < 0% | < 0% | < 0% | < 0% | 2.22%
19 | OCCC#Cc1nc(-c2ccc(F)cc2)c(-c2ccncc2)n1CCCc1ccccc1 | 107% | 83% | 5.38% | < 0% | 30.5% | 15.3% | 83% | 1.66% | 8.02% | 5.66% | 32.2% | 36.6%
